Source: PubChem BioAssay AID1565 (Sanford-Burnham Center for Chemical Genomics, 2009)
Out of some 290,000 compounds screened, about 3,200 (1.1%) were called active. The full list was thinned out, with actives kept by preference. Values without a mark were called inactive. No stated cut-off is given here; in the data, active means inhibition above about 60%; inactive means the rest.

These compounds were tested against Phosphoethanolamine/phosphocholine phosphatase (Homo sapiens) (UniProt Q8TCT1) (assay: PubChem AID 1565). Details: recombinant PHOSPHO1, absorbance phosphatase assay; at 13.3 µM; stronger effect = higher value.
Phosphoethanolamine/phosphocholine phosphatase (Homo sapiens), sequence (Q8TCT1 whole entry, looked up): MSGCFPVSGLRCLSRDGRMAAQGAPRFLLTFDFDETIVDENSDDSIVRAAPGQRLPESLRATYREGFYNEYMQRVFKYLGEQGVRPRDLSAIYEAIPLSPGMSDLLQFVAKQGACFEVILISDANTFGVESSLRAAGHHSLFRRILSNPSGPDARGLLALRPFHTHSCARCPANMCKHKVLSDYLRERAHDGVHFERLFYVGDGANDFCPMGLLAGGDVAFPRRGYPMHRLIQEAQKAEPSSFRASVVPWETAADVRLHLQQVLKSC

Row | SMILES | inhibition
1 | Cc1ccc(OCC(=O)NCCCNC(=O)c2ccco2)cc1C | 16%
2 | O=C(NCc1ccccc1)c1onc(CSc2nc3ccccc3[nH]2)c1C(=O)NCc1ccccc1 | 15.1%
3 | Cc1cc(C)c(OCC(=O)N/N=C/c2ccco2)c(C)c1 | -1.4%
4 | Cc1nc(NC(=O)c2ccc3c(c2)OCCO3)ccc1Br | 7.6%
5 | Cc1cc(NC(=O)CSc2nnc(Nc3ccccc3F)s2)no1 | -3.4%
6 | COCc1cc(=O)oc2cc(NS(=O)(=O)c3ccc(C)cc3)ccc12 | 22.5%
7 | CCCNC(=O)CCn1nc(-c2ccccc2)c2ccccc2c1=O | 19.9%
8 | CNC(=O)c1ccc(NC(=O)c2cccc(C(F)(F)F)c2)cc1 | 47.6%
9 | O=C(CCN1C(=O)C2C3CCC(C3)C2C1=O)Nc1ccc(Cl)cc1Cl (stereo not given) | 26.6%
10 | O=C(NCc1ccc(Cl)cc1)c1cc(=O)nc2sc(-c3ccccc3)nn12 | 19.7%
11 | CC(=O)N1c2ccc(S(=O)(=O)N3CCCC(C(=O)NCc4ccc(Cl)cc4)C3)cc2CC1C (stereo not given) | 42.6%
12 | O=C(Nc1cn(-c2ccccc2)nc1-c1ccccc1)c1ccccc1 | -2.5%
13 | Cc1nn(CC(=O)NCCc2ccccc2)c(=O)c2cc3occc3n12 | -36.2%
14 | CCCc1ccc(OCCNC(=O)c2ccco2)cc1 | 41.8%
15 | CCOC(=O)CNC(=O)CSc1nnc(COc2ccc(Cl)cc2)n1CC | 95.8% (active)
16 | CC(=O)N[C@@H](C)C(=O)N1CCC(n2nccc2NC(=O)CCCc2ccccc2)CC1 | 61.6% (active)
17 | Cc1ccc(S(=O)(=O)Cc2cc(-c3ccc(Cl)cc3)no2)cc1 | 65.8% (active)
18 | COc1ccccc1OCCNC(=O)CCNC(=O)c1ccccc1Cl | 23.8%
19 | COc1ccc(-c2nnc(SCC(=O)c3cccs3)o2)c(OC)c1 | 28.9%
20 | CC(C)C[C@@H](N)c1nnc(SCC(=O)c2ccc(Cl)cc2)o1 | 81.6% (active)
21 | COc1ccc(N(C)C(=O)C2CCN(S(=O)(=O)c3cccc4nsnc34)CC2)cc1 | 6.8%
22 | CSc1ncccc1C(=O)NCc1ccccc1Cl | 44.9%
23 | Cc1ccc(C(=O)N2CCC(n3nccc3NC(=O)Nc3cccc(F)c3)CC2)cn1 | 64% (active)
24 | CCc1ccc(NC(=O)CSc2nnc(-c3cnccn3)n2Cc2ccco2)cc1 | 1.3%

Row | SMILES | inhibition
25 | O=C(CSc1nnc(CNC(=O)c2ccc(F)cc2)o1)Nc1ccc2c(c1)OCO2 | -23.1%
26 | S=c1[nH]nc(COc2ccccc2)n1-c1ccccc1 | -11.2%
27 | COc1cccc(C(=O)Nc2nnc(S(=O)(=O)N(C)c3ccccc3)s2)c1 | 41.2%
28 | COc1ccc(C)cc1-n1nnnc1SCC(=O)c1cc(C)n(Cc2ccco2)c1C | 90.1% (active)
29 | Oc1ccc(C2Nc3cccc4cccc(c34)N2)cc1 | 14.1%
30 | Cc1nc(NC(=O)c2cccc(Cl)c2)sc1-c1csc(Nc2cccc(Cl)c2)n1 | 19.2%
31 | CCN(c1cccc(C)c1)S(=O)(=O)c1ccc(-c2coc(C)n2)cc1 | -0.1%
32 | Cn1cc(CNC(=O)c2ccc(OC3CCN(Cc4ccccn4)CC3)cc2)cn1 | 69% (active)
33 | Cc1c(S(=O)(=O)NC(C)c2ccccc2)c(=O)n(C)c(=O)n1C (stereo not given) | -5.4%
34 | Oc1c(C(c2ccco2)N2CCC3(CC2)OCCO3)sc2ncnn12 (stereo not given) | 95.9% (active)
35 | CCCc1cc(-c2n[nH]c(=S)n2Cc2ccccc2)cs1 | 82.7% (active)
36 | Cc1cc(CNC(=O)c2cccc([N+](=O)[O-])c2)c2ccccc2n1 | -3%
37 | Oc1c(C(c2cccs2)N2CCN(c3ccc(F)cc3)CC2)sc2ncnn12 (stereo not given) | 19.3%
38 | Nc1ccc(-c2nnc(-c3ccccc3)o2)cc1 | 4.2%
39 | COc1ccccc1N1CC(C(=O)Nc2nnc(SCC(=O)NC(C)C)s2)CC1=O (stereo not given) | -84.3%
40 | COc1ccc(OC)c(NC(=O)CN(C)CCOc2ccc(Br)cc2)c1 | -11.8%
41 | COc1ccc(N2C(=O)CC(Sc3n[nH]c(-c4ccc(C)cc4)n3)C2=O)cc1 (stereo not given) | 10.2%
42 | Cn1cc(Cl)c(C(=O)NNC(=S)Nc2cccc(Cl)c2)n1 | -35.3%
43 | Cc1noc(C)c1CSCC(=O)N(CCC(C)C)c1c(N)n(Cc2ccccc2)c(=O)[nH]c1=O | 9.8%
44 | CCOCCCN(C)C1CCN(C(=O)c2oc3ccccc3c2NC(=O)Cc2cccc([N+](=O)[O-])c2)CC1 | 16.9%
45 | COc1ccccc1-c1cnn2c(N3CCOCC3)cc(C)nc12 | 38.1%
46 | Cc1ccc(-n2c(C)cc(/C=N/Nc3ccc([N+](=O)[O-])cn3)c2C)c(C)c1 | 98.7% (active)
47 | Cn1c(SCC(=O)N2CCCC2)nnc1-c1cccs1 | 67.9% (active)
48 | Cc1cccc(N2Cc3ccccc3C2=NC(=O)c2ccc(Cl)nc2)c1 | -3.9%

Row | SMILES | inhibition
49 | Cc1ccc(NC(=O)C2CC2c2ccccc2)cc1 (stereo not given) | 39.5%
50 | O=C(NC(c1ccccc1)c1ccccc1)N1CCN(CCO)CC1 | -22.1%
51 | CC(=O)NCC(=O)N1CCC(n2nccc2NC(=O)CCCc2ccccc2)CC1 | 65.8% (active)
52 | CCC(C)Sc1nnc(-c2c[nH]c3ccccc23)n1CCOC (stereo not given) | 61.5% (active)
53 | Cc1ccc(S(=O)Cc2ccc(C(=O)N3CCN(C4CCCCC4)CC3)o2)cc1 (stereo not given) | 26.1%
54 | Cc1ccc(OCc2cc(C(=O)N(C)CCn3ccnc3C)no2)cc1C | 25%
55 | Cc1cnc(NC(=O)c2ccc(Cl)nc2)s1 | -16.6%
56 | COc1ccc(CNC(=O)COc2cccnc2[N+](=O)[O-])cc1 | 39.9%
57 | Cc1nn(C)cc1CNC(=O)Nc1ccc(Cl)cc1 | 8%
58 | CNC(=O)C1CCN(S(=O)(=O)c2c(C)noc2/C=C/c2cccc(C)c2)CC1 | 34.4%
59 | CCC(NC(=O)c1cc(COc2ccc(F)c(F)c2)on1)c1ccncc1 (stereo not given) | 21.8%
60 | CCn1c(SCC(=O)c2ccc(Cl)s2)nnc1-c1cccs1 | 31.9%
61 | NS(=O)(=O)c1ccc(CCNC(=S)Nc2ccc(S(N)(=O)=O)cc2)cc1 | 78.5% (active)
62 | O=C(CNC(=O)c1ccc(-c2ccccc2)cc1)OCc1ccc(Cl)cc1 | 9.5%
63 | O=C1CC(N2CCN(c3ccc(F)cc3)CC2)C(=O)N1c1ccccc1 (stereo not given) | -16.5%
64 | O=C(Nc1cccc(Cl)c1Cl)c1ccccc1NC(=O)C1CC=CCC1C(=O)O (stereo not given) | 12.3%
65 | COc1ccc(Cl)cc1NC(=O)CN(C)C(=O)CCCc1c[nH]c2ccccc12 | 9.8%
66 | CCCC(C)c1nnc(NC(=O)C2CC(=O)N(c3ccc(OCC)cc3)C2)s1 (stereo not given) | 36.2%
67 | CC(=O)OCCN(CCCn1c(-c2ccncc2)nc2ccccc21)c1nc(-c2ccc(C)cc2)cs1 | 20.2%
68 | O=C(Cn1nnc2ccccc2c1=O)NCc1ccc(Cl)cc1 | 62.9% (active)
69 | CCOC(=O)C1=C(CN2CCc3ccccc32)NC(=O)NC1c1ccc(Cl)cc1 (stereo not given) | 18.7%
70 | CC(NC(=O)c1ccccc1C(=O)O)c1ccc(-n2ccnc2)cc1 (stereo not given) | 8.3%
71 | CCOC(=O)c1c(C)n(C)c2ccc(OC)c(NS(=O)(=O)CC)c12 | -2.4%
72 | COc1ccc(OC)c(C(C)NC(=S)Nc2ccc(S(=O)(=O)Nc3ncccn3)cc2)c1 (stereo not given) | 62.4% (active)

Row | SMILES | inhibition
73 | S=c1[nH]nc(-c2cccs2)n1/N=C/c1cn(-c2ccccc2)nc1-c1ccc(Cl)cc1 | -132%
74 | C(=C\c1ccccc1)/CSc1nnc(-c2cccnc2)n1Cc1ccco1 | 70.5% (active)
75 | CCCCn1c(SCC(=O)N2CCC(C(=O)OCC)CC2)nc2cc(S(N)(=O)=O)ccc21 | 1.5%
76 | Cc1ccc(OCc2n[nH]c(=S)n2-c2ccc(C)cc2)cc1 | -0.8%
77 | COc1ccc(N(CC(=O)N2CCOCC2)S(=O)(=O)c2ccccc2)cc1Cl | 12.6%
78 | COc1ccc2c(c1)c1nc3n(c(=O)c1n2CC(=O)Nc1ccccc1)CCS3 | -27.3%
79 | O=C(CSc1nnc(-c2cccnc2)n1CCc1ccccc1)NCc1ccccc1 | 1.5%
80 | CC(C)C(=O)NCc1cc(-c2ccc(Cl)cc2)no1 | 32.2%
81 | COc1ccc(CNC(=O)C(C)n2nc(C)c3c(C)n(-c4ccccc4)nc3c2=O)c(OC)c1 (stereo not given) | 64.7% (active)
82 | Cc1c(Cc2ccccc2)c(=O)oc2cc(OCC(N)=O)ccc12 | 61.5% (active)
83 | CC1CCN(CC(O)COc2ccc(C(=O)c3ccccc3)cc2)CC1 (stereo not given) | 8.5%
84 | O=C(C1CC(=O)N(c2ccc(F)cc2)C1)N1CCN(c2ccccc2)CC1 (stereo not given) | 42.6%
85 | CN1CCN(/N=C/c2ccc(-c3ccc([N+](=O)[O-])cc3)o2)CC1 | 17.9%
86 | O=c1c2ccccc2nnn1CSc1nnnn1-c1ccccc1 | 8%
87 | CC(=O)c1ccc(OCCN2CCOCC2)cc1 | -11.5%
88 | CSc1ccc(CNC(=O)c2ccc(NC(=O)C3=CSCCO3)cc2)cc1 | 69% (active)
89 | COC(=O)c1ccc(NC(=O)CSc2nc(N)c(NC(=O)c3ccc(Br)o3)c(=O)[nH]2)cc1 | 42.8%
90 | COc1ccc2[nH]c(C(=O)N3CCN(C)CC3)c(C)c2c1 | 18.7%
91 | CCn1c(Cc2ccccc2)nnc1SCc1nc2ccccc2c(=O)[nH]1 | 6.3%
92 | Cc1ccc(-n2c(Cc3cccs3)nnc2SCC(=O)OC(C)C)cc1 | 4.6%
93 | Nc1ccc(-c2nnc(-c3ccc(-c4ccccc4)cc3)o2)cc1 | 71.5% (active)
94 | Cc1cccc(NC(=O)c2cccc(C(=O)Nc3cccc(C)c3C)n2)c1C | 14.9%
95 | CC1(C)CCc2nc(SCc3ccccc3)c(C#N)cc2C1 | 15%
